Laboratory results: the supplement of paper PMC5662767
Counter-ions that a name gives are not always drawn.

System: Drosophila S2 cl14 SmoIP sensor cells
Assay: normalized SmoIP GFP fluorescence (untreated unstimulated = 0%, untreated Hh-stimulated = 100%); higher = more Smo activation sensor fluorescence
Conditions: compound concentration: 2 uM, 24 h
[1] = stimulation: Hh conditioned medium (+Hh)
[2] = stimulation: mock conditioned medium (-Hh)
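Also: flow cytometry read-out as median GFP intensity of gated cells, compounds added 30 min before Hh-conditioned or mock medium, mock-treated cells serving as unstimulated baseline.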

Row | SMILES | normalized SmoIP GFP fluorescence [1] [%] | normalized SmoIP GFP fluorescence [2] [%]
1 | O=C(C[S+]([O-])Cc1ccco1)NC/C=C\COc1cc(CN2CCCCC2)ccn1 (stereo not given) [lafutidine] | 113 | -9.85
2 | Cc1ccc2c(c1)C(=O)C1(O)CCN(c3ccccc3)C1=N2 (stereo not given) [blebbistatin] | 105 | -0.378
3 | Cc1cccc(C)c1OCC(=O)N[C@@H](Cc1ccccc1)[C@@H](O)C[C@H](Cc1ccccc1)NC(=O)[C@H](C(C)C)N1CCCNC1=O [Lopinavir] | 117 | 6.52
4 | CNCC[C@@H](Oc1ccccc1C)c1ccccc1 [atomoxetine-hydrochloride] | 104 | -0.264
5 | CC(C)N(CCCNC(=O)Nc1ccc(C(C)(C)C)cc1)C[C@H]1O[C@@H](n2cc(Br)c3c(N)ncnc32)[C@H](O)[C@@H]1O | 140 | 0.986
6 | c1ccc2c(Oc3nc(Nc4ccc(N5CCOCC5)cc4)c4ncn(C5CCCCC5)c4n3)cccc2c1 [purmorphamine] | 107 | -1.23
7 | CNCc1ccc(C)c(NC(=O)c2ccc(Nc3nc(-c4ccccc4)c4ccccc4n3)cc2)c1 | 124 | 11.6
8 | CCOC(=O)[C@H](CCc1ccccc1)N[C@H]1CS[C@H](c2cccs2)CN(CC(=O)O)C1=O [temocapril-hcl] | 111 | 0.785
9 | COc1ccc(C(=O)Nc2sc3c(c2C(N)=O)CCCC3)cc1OC | 128 | -9.85
10 | COC[C@H](NC(=O)c1cnc(C)s1)C(=O)N[C@@H](COC)C(=O)N[C@@H](Cc1ccccc1)C(=O)[C@@]1(C)CO1 [oprozomib-onx-0912] | 81.9 | 26.7
11 | CN(C)c1ccc(-c2nc3ncc(Cl)c(N4CCN(CC(=O)Nc5nccs5)CC4)c3[nH]2)cc1 | 125 | 6.74
12 | O=C(NCc1cccc(O)c1)Nc1nc(-c2ccncc2)cs1 | 107 | -2.93
13 | CC(C)NCC(O)COc1cccc2ccccc12 (stereo not given) [propranolol-hcl] | 111 | -1.63
14 | Cc1ccc(NC(=O)c2ccc(CN3CCN(C)CC3)cc2)cc1Nc1nc(-c2cccnc2)cs1 [Masitinib-(AB1010)] | 113 | 20.6
15 | O=C(Cc1ccc(-c2ccc(OCCN3CCOCC3)cc2)cn1)NCc1ccccc1 | 108 | 23.9
16 | CC(C)c1cc(C(=O)N2Cc3ccc(CN4CCN(C)CC4)cc3C2)c(O)cc1O | 107 | 13.8
17 | O=C(NCCN1CCOCC1)c1ccc(Cl)cc1 [moclobemide] | 108 | -3.05
18 | COc1ccc(-c2oc3c(CC=C(C)C)c(O[C@@H]4O[C@H](CO)[C@@H](O)[C@H](O)[C@H]4O)cc(O)c3c(=O)c2O[C@@H]2O[C@@H](C)[C@H](O)[C@@H](O)[C@H]2O)cc1 [Icariin] | 92.7 | -3.27

Row | SMILES | normalized SmoIP GFP fluorescence [1] [%] | normalized SmoIP GFP fluorescence [2] [%]
19 | Nc1ncnc2c1c(-c1cnc3[nH]ccc3c1)nn2C1CCCC1 | 50.6 | -17.9
20 | O=C(c1ccc(Nc2nccc(-c3cc4ccccc4s3)n2)cc1)N1CCC(N2CCCC2)CC1 | 106 | 1.1
21 | Oc1cc(O)c(Cl)cn1 [gimeracil] | 107 | -6.97
22 | C=CC(=O)Nc1ccc2ncnc(Nc3cccc(Br)c3)c2c1 | 125 | -0.662
23 | CC1=C(C(=O)OC2CCCCC2)C(c2ccc([N+](=O)[O-])cc2)C2=C(CC(C)(C)CC2=O)N1 (stereo not given) | 117 | 4.26
24 | c1ccc(-c2nn3c(c2-c2ccnc4cc(OCCN5CCOCC5)ccc24)CCC3)nc1 | 137 | 30.2
25 | CC(C)(C#N)c1cc(Cn2cncn2)cc(C(C)(C)C#N)c1 [Anastrozole] | 109 | -2.96
26 | CC(C)OC(=O)OCOP(=O)(CO[C@H](C)Cn1cnc2c(N)ncnc21)OCOC(=O)OC(C)C [Tenofovir-Disoproxil-Fumarate] | 91.2 | 2.43
27 | CCN(c1cc(-c2ccc(CN3CCOCC3)cc2)cc(C(=O)NCc2c(C)cc(C)[nH]c2=O)c1C)C1CCOCC1 | 106 | -3.39
28 | CO[C@H]1C[C@@H]2CC[C@@H](C)[C@@](O)(O2)C(=O)C(=O)N2CCCC[C@H]2C(=O)O[C@H]([C@H](C)C[C@@H]2CC[C@@H](O)[C@H](OC)C2)CC(=O)[C@H](C)/C=C(\C)[C@@H](O)[C@@H](OC)C(=O)[C@H](C)C[C@H](C)/C=C/C=C/C=C/1C [Rapamycin] | 26.9 | 19.1
29 | CN(C)Cc1ccc(-c2nc3cccc4c3n2CCNC4=O)cc1 | 120 | -14.3
30 | CN1CCN(C(=O)c2cc3cc(Cl)ccc3[nH]2)CC1 | 101 | -2.71
31 | OCc1ccc(-c2ccc(-c3ccc(CO)s3)o2)s1 | 111 | -2.08
32 | O=C(O)CCCc1ccccc1 [sodium-phenylbutyrate] | 112 | -2.93
33 | CCN(CC)CCOc1ccc(/C(=C(\Cl)c2ccccc2)c2ccccc2)cc1 [Clomifene-citrate-Serophene] | 139 | -11.6
34 | Cc1cnc(-c2cnc(NCCNc3ccc(C#N)cn3)nc2-c2ccc(Cl)cc2Cl)[nH]1 | 118 | -0.151
35 | CC(=O)Nc1nc(C)c(-c2ccc(Cl)c(S(=O)(=O)NCCO)c2)s1 | 130 | -1.13
